Rows were chosen to be rich in hits. Some 5.1% of all compounds tested hit in one or more screens of this group.
MPTP block: mitochondrial permeability transition pore inhibitors, primary screen, biochemical, isolated mouse mitochondria, absorbance; inhibition, % at 10 µM; hit rate 1.4% among 360,000; AID 602449, 2012; Ca2+ swelling absorbance, 30 min;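 active = inhibition of 50% or more, scaled per plate between neutral and stimulator controls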;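 also: 0% = DMSO wells given calcium and 100% = 1 mM EGTA wells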
CRFR2-BP ag: agonists of CRF-BP/CRF-R2 complex, primary screen, cell-based, HEK293, calcium dye fluorescence, uHTS. activation, % at 13.2 µM. hit rate 0.46% among 350,000. calcium dye fluorescence (FLIPR); percent of saturating CRF peptide response. CRF-binding protein / CRF receptor 2 complex (human);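 active = activation of at least 50%, plus an integration ratio under a set limit after plate pattern correction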;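 also: plate controls were neutral control wells without compound for no effect and CRF at EC100 for full effect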
ANO1 activ: TMEM16A chloride channel activators or potentiators, primary screen, cell-based, HTS; Anoctamin-1 (Mus musculus), Q8BHY3; HEK293 TMEM16A/YFP-H148Q/I152L, iodide quench fluorescence; hits give low values; B-score at 10 µM; hit rate 0.3% among 340,000; AID 623877, 2012;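 active = fluorescence-ratio B-score plate-corrected deviation score at least 3 library SD below zero, with starting fluorescence score within 5 deviations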;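 also: channel opened by trigger with iodide after compound preincubation; score built on the fluorescence ratio of max minus min over baseline; more negative score means more quench and so TMEM16A activation or potentiation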
Target sequence (Q8BHY3 whole entry, looked up): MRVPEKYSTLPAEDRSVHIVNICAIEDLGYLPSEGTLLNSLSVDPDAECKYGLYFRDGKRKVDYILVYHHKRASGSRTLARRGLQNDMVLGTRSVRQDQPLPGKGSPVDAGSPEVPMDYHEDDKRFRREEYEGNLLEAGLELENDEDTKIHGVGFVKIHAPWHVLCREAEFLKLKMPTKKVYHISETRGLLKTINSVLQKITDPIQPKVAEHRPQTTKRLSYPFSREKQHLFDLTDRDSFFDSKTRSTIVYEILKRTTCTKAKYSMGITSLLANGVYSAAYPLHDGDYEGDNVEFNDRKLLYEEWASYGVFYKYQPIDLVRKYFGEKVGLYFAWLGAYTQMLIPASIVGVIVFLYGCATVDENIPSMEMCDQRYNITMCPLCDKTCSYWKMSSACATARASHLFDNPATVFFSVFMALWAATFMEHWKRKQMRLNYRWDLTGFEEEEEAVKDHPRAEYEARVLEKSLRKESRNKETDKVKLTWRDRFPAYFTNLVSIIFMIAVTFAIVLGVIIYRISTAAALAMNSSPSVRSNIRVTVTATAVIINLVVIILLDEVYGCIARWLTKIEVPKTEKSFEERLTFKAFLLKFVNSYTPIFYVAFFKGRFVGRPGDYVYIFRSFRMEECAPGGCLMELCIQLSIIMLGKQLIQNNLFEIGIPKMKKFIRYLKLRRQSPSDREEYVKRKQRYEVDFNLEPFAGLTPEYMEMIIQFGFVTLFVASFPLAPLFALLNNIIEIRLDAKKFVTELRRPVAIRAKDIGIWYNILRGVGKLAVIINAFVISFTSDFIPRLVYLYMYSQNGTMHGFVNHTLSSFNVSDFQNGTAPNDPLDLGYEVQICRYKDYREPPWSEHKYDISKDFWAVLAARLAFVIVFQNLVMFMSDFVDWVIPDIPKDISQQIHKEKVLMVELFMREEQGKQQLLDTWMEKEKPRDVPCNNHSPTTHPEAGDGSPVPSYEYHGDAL
ANO1 block: TMEM16A chloride channel inhibitors, primary screen, cell-based, HTS. HEK293 TMEM16A/YFP iodide influx fluorescence, ionomycin. normalized B-score (activity score, 25-100; higher = stronger inhibition) at 10 µM. hit rate 1.2% among 310,000. AID 588511, 2011;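 active = ratio plate-corrected score three or more library SD toward inhibition, starting fluorescence score within five deviations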;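 also: score derived from kinetic fluorescence span divided by baseline fluorescence per well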
CRFR2-BP antag: antagonists of CRF-BP/CRF-R2 complex, primary screen, cell-based, HEK293, calcium dye fluorescence, uHTS; inhibition, % at 11.8 µM; hit rate 0.59% among 350,000; CRF-induced calcium fluorescence;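 active = inhibition of the ligand-induced calcium signal above about 50% at the single tested concentration, limit read from the data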
GRIN3A LBD mod: binders of NR3A ligand-binding domain, primary screen, biophysical, differential scanning fluorimetry, uHTS. AID 1259313, 2017. Glutamate receptor ionotropic, NMDA 3A (GRIN3A) ligand-binding domain. NR3A LBD differential scanning fluorimetry, Tm shift; 0% = protein alone, 100% = glycine-bound protein. hit rate 2.5% among 340,000. Tm shift relative to glycine control, % at 25 µM;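 active = melting temperature shift of at least 10% of the positive control shift, at one fixed dose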
* marks the source's active call; other numbers are inactive results; i = inactive; / = no result shown.

SMILES	MPTP block	CRFR2-BP ag	ANO1 activ	ANO1 block	CRFR2-BP antag	GRIN3A LBD mod
CCOC(=O)CSC1=C(C#N)C(c2ccccc2F)C(C(C)=O)=C(C)N1 (stereo not drawn)	1	-1	i	i	19	4
O=C(c1ccc2snnc2c1)N1CCN(c2ccccc2)CC1	-1	-2	i	i	-2	-1
C#CCOc1ccc(CNC[C@H]2O[C@@H](n3cnc4c(N)ncnc43)[C@H](O)[C@@H]2O)cc1	0	1	i	/	-2	0
Cc1ccc(NC(=O)CSc2nc3[nH]ncc3c(=O)[nH]2)cc1Cl	0	4	i	i	-15	-3
Cc1sc2ncn(CC(=O)NCCCN3CC(C)CC(C)C3)c(=O)c2c1S(=O)(=O)N1CC(C)CC(C)C1 (stereo not drawn)	-1	3	i	i	-9	0
COc1cc(C(=O)Nc2ccc(-c3nnc(-c4ccco4)o3)cc2)cc(OC)c1OC	2	-3	i	i	-15	30*
O=C(/C=C/c1ccccc1)N1CCN(c2ccc([N+](=O)[O-])c(N3CCOCC3)c2)CC1	-4	-2	i	i	16	20*
NC(=S)N/N=C/c1ccc2ccccc2c1	1	-9	i	i	18	18*
C#CCOCCOCCOCCNc1nc(N2CCN(C(=O)CCCCCCCCCCNC(=O)[C@@H](CCC(=O)O)n3cc(CCCCCN)nn3)CC2)nc(N2CCN(C(=O)CCCCCCCCCCNC(=O)[C@H](CCCCN)n3cc(C[C@@H](C)CC)nn3)CC2)n1	-16	149*	-5.7*	100*	-189	-5
CCc1ccc(NC(=O)C2CC(=O)Nc3ncnn32)cc1 (stereo not drawn)	0	3	i	i	4	21*
Cc1ccc(-c2nnc(N3CCC(C)CC3)c3ccccc23)cc1C	27	1	i	100*	-4	-1
COc1ccc(C(=O)Oc2c(C)occc2=O)cc1OC	3	3	i	i	-6	0
C=C1/C(=C\C=C2/CCC[C@]3(C)[C@@H]([C@H](C)CCCC(C)(C)O)CC[C@@H]23)C[C@@H](O)C[C@@H]1O	/	/	/	100*	/	/
Cc1ccc(S(=O)(=O)c2nnn3c2nc(N2CCOCC2)c2ccccc23)cc1	0	0	i	i	43	0
CC(C)(C)C1CCc2onc(C(=O)Nc3cccnc3)c2C1 (stereo not drawn)	-1	-2	i	i	-69	-3
COc1ccc(C(=O)NC(=S)NCc2cccnc2)cc1Cl	-2	-1	i	i	-2	0
CCc1ccc(/C=C2\SC(=S)N(CCCC(=O)Nc3nccs3)C2=O)cc1	3	4	i	i	-42	-9
COc1ccccc1CCNC(=O)C(=O)NCC1OCCN1S(=O)(=O)c1ccc(OC)c(OC)c1 (stereo not drawn)	1	-2	i	100*	-11	-1
COc1ccccc1Nc1nc(N)nc(CSC(=S)N2CC(C)CC(C)C2)n1 (stereo not drawn)	3	0	i	i	53*	1
CCOc1ccc(NC(=O)CSc2nnc(NC(=O)C3CC3)s2)cc1	-2	-1	i	i	-10	9
Cc1ccc(S(=O)(=O)N2CCN(C(=O)c3ccnn3C)CC2)cc1C	0	1	i	i	-3	0
CC(C)(C)n1nc2c(c1NC(=O)Cc1ccccc1)CS(=O)(=O)C2	-1	-4	i	i	55*	0
O=C(Nc1cccc(Cl)c1N1CCCC1)c1ccc(Br)o1	13	2	i	25*	-1	4
Oc1cc2c(cc1C(c1ccc(Br)cc1)N1CCCC1)OCO2 (stereo not drawn)	-5	5	i	/	-11	29*
O=Cc1ccccc1-c1cn(CN2C(=O)c3ccccc3C2=O)nn1	-2	-2	i	i	6	-3
SMILES	MPTP block	CRFR2-BP ag	ANO1 activ	ANO1 block	CRFR2-BP antag	GRIN3A LBD mod
Cc1nc2ccc(NC(=O)c3cccc(S(=O)(=O)N(C)c4ccccc4)c3)cc2s1	49	4	i	i	11	18*
OC(c1ccccc1)c1nc(-c2csc3ccccc23)cs1 (stereo not drawn)	-1	/	/	/	/	/
CCN(CC)CCN1C(=O)c2ccccc2NC1c1ccc(C)cc1 (stereo not drawn)	1	-1	i	i	-8	14*
COc1ccccc1OCC(=O)Nc1ccc(NC(=O)COc2ccccc2OC)cc1	1	3	i	i	-8	1
CCOc1ccc(CCN2C(=S)N([C@@H](CC(C)C)CN3CCCC3CN3C(=S)NC[C@@H]3Cc3ccc(O)cc3)C[C@@H]2Cc2ccccc2)cc1 (stereo partly drawn)	-1	1	/	/	0	31*
CCN(CC)S(=O)(=O)c1cccc(NC(=O)CC2CCCC2)c1	1	-1	i	i	41	-2
CCN(CC)c1ccc(NC2=C(Cl)C(=O)c3ccccc3C2=O)cc1	4	-1	i	i	59*	-1
Cc1ccc(S(=O)(=O)/N=C2/NC(=O)/C(=C/c3cccnc3)S2)cc1	-1	1	i	i	26	-3
O=C(NNC1=C(C(=O)C(F)(F)F)CCC1)c1cccc(Cl)c1	38	13	i	100*	55*	-1
Nc1ccc(C(=O)N/N=C/c2cn(Cc3ccc(F)cc3)c3ccccc23)cc1	0	-1	i	i	14	16*
COc1ccc2nc(N/C(N)=N/C(=S)Nc3ccc(C)c(C)c3)nc(C)c2c1	/	/	/	i	/	/
Cc1[nH]c2ccccc2c1C(=O)COC(=O)c1cccc(S(=O)(=O)N2CCCCC2)c1	1	-1	i	i	4	21*
COc1ccc(CC(=O)OCC(=O)c2ccc(S(=O)(=O)N3CCCCC3)cc2)cc1	1	0	i	/	3	-1
COCCOc1cc(NC(=O)c2sccc2Oc2ccc([N+](=O)[O-])cc2F)c(Cl)cc1Cl	0	0	i	i	9	-11
O=C(C1CCCC1)N1CCC(CO)(Cc2ccccc2Cl)CC1	3	-2	i	i	-18	-1
CC1CCCC(C)N1CCCNC(=O)C1CCCN(S(=O)(=O)N2CCCCC2)C1 (stereo not drawn)	0	2	/	/	7	/
C=CCN(c1ccccc1)S(=O)(=O)c1cccc(C(=O)NNC(=O)c2ccncc2)c1	-1	-2	i	i	13	-1

Screening results deposited in PubChem BioAssay by several laboratories.
